This is part of a sample that, as a whole, favours compounds with a hit. Of some 83,000 tested, about 20% had one in any assay.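 For each line, cells grew in 96-well plates with the test compound present at a single concentration for 48 hours.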 Calls of active or inactive are those of the source. Rule for the calls: active = growth percent below 10; inactive = the rest.
Experiments:
Assay in all cases: NCI-60 one-dose screen, 48 h (100 = growth as untreated, 0 = no growth, -100 = all killed)
Details in all cases: 10 µM unless noted
NCI-H23 lung = system: NCI-H23 lung
NCI-H226 lung = system: NCI-H226 lung
NCI-H322M lung = system: NCI-H322M lung
HOP-62 NSCLC = system: HOP-62 NSCLC
NCI-H460 lung = system: NCI-H460 lung
HOP-92 NSCLC = system: HOP-92 NSCLC
NCI-H522 lung = system: NCI-H522 lung
A549/ATCC NSCLC = system: A549/ATCC NSCLC
786-0 renal = system: 786-0 renal
COLO 205 colon = system: COLO 205 colon
DU-145 prostate = system: DU-145 prostate
K-562 leukemia = system: K-562 leukemia
MALME-3M melanoma = system: MALME-3M melanoma
MDA-MB-231 breast = system: MDA-MB-231 breast
RXF 393 renal = system: RXF 393 renal
SF-268 CNS = system: SF-268 CNS
SF-295 CNS = system: SF-295 CNS
SF-539 CNS = system: SF-539 CNS
UACC-257 melanoma = system: UACC-257 melanoma
M14 melanoma = system: M14 melanoma

Measured: growth

CCN1CCN(Cc2ccc(NC(=O)Nc3cccc(-n4ccc5c(NC(=O)c6ccccc6)nccc54)c3)cc2C(F)(F)F)CC1
inactive: NCI-H23 lung 92.4% | NCI-H226 lung 99.5% | NCI-H322M lung 101% | HOP-62 NSCLC 72.6% | NCI-H460 lung 96.3% | HOP-92 NSCLC 60.5% | NCI-H522 lung 45.6% | A549/ATCC NSCLC 86.9% | 786-0 renal 108% | COLO 205 colon 65.7% | DU-145 prostate 88.8% | K-562 leukemia 49.3% | MALME-3M melanoma 64% | MDA-MB-231 breast 82% | RXF 393 renal 79.5% | SF-268 CNS 85.3% | SF-295 CNS 55.7% | SF-539 CNS 81.1% | UACC-257 melanoma 73.9% | M14 melanoma 76%

COc1ccc(Cl)cc1NC(=O)c1cc2c([nH]1)-c1nc(NC(=O)C(C)(C)C)sc1CC2
inactive: NCI-H23 lung 57.8% | NCI-H226 lung 57.7% | NCI-H322M lung 75.5% | HOP-62 NSCLC 61.7% | NCI-H460 lung 18.3% | HOP-92 NSCLC 51.4% | NCI-H522 lung 38% | A549/ATCC NSCLC 60.6% | 786-0 renal 93.2% | COLO 205 colon 78.1% | DU-145 prostate 59.9% | K-562 leukemia 10.6% | MALME-3M melanoma 74.1% | MDA-MB-231 breast 33.1% | RXF 393 renal 99% | SF-268 CNS 45.3% | SF-295 CNS 84.2% | UACC-257 melanoma 94.4% | M14 melanoma 71.7%
active: SF-539 CNS -14.6%

CC(C(C(=O)N1CCCCC1)N1CCCCC1)N1CCCCC1 (stereo not given)
inactive: NCI-H23 lung 107% | NCI-H226 lung 109% | NCI-H322M lung 119% | HOP-62 NSCLC 96.7% | NCI-H460 lung 114% | HOP-92 NSCLC 112% | NCI-H522 lung 93.1% | A549/ATCC NSCLC 94% | 786-0 renal 108% | COLO 205 colon 118% | DU-145 prostate 122% | K-562 leukemia 94.7% | MALME-3M melanoma 118% | MDA-MB-231 breast 112% | RXF 393 renal 112% | SF-268 CNS 115% | SF-295 CNS 117% | SF-539 CNS 116% | UACC-257 melanoma 101% | M14 melanoma 103%

O=S(=O)(O)c1ccc(F)cc1
inactive: NCI-H23 lung 96.1% | NCI-H226 lung 103% | NCI-H322M lung 97.3% | HOP-62 NSCLC 92.6% | NCI-H460 lung 111% | HOP-92 NSCLC 116% | NCI-H522 lung 82.8% | A549/ATCC NSCLC 101% | 786-0 renal 103% | COLO 205 colon 114% | DU-145 prostate 103% | K-562 leukemia 85% | MALME-3M melanoma 90.7% | MDA-MB-231 breast 112% | RXF 393 renal 116% | SF-268 CNS 93.2% | SF-295 CNS 96.1% | SF-539 CNS 102% | UACC-257 melanoma 111% | M14 melanoma 98.1%

O=C(Nc1ccc(-n2ccc3c(NC(=O)c4ccccc4)nccc32)cc1)c1cccc(C(F)(F)F)c1
active: NCI-H460 lung 2.21% | RXF 393 renal -8.11%
inactive: NCI-H23 lung 50% | NCI-H226 lung 63.9% | NCI-H322M lung 48.8% | HOP-62 NSCLC 46.2% | HOP-92 NSCLC 47.4% | NCI-H522 lung 12.2% | A549/ATCC NSCLC 13% | 786-0 renal 18.3% | COLO 205 colon 35.8% | DU-145 prostate 45.2% | K-562 leukemia 15.3% | MALME-3M melanoma 44.3% | MDA-MB-231 breast 51.4% | SF-268 CNS 26.9% | SF-295 CNS 11.3% | SF-539 CNS 16.8% | UACC-257 melanoma 44.4% | M14 melanoma 27.6%

CC(=O)Nc1ccc([I+]c2ccc([N+](=O)[O-])cc2)cc1
inactive: NCI-H23 lung 84.6% | NCI-H226 lung 79.9% | NCI-H322M lung 94.8% | HOP-62 NSCLC 96.4% | NCI-H460 lung 104% | HOP-92 NSCLC 90.5% | NCI-H522 lung 46.5% | A549/ATCC NSCLC 98.9% | 786-0 renal 98.3% | COLO 205 colon 63.4% | DU-145 prostate 107% | K-562 leukemia 69.3% | MALME-3M melanoma 43.6% | MDA-MB-231 breast 113% | RXF 393 renal 129% | SF-268 CNS 99.4% | SF-295 CNS 118% | SF-539 CNS 101% | UACC-257 melanoma 90.4% | M14 melanoma 83%

OCc1cn(-c2ccc(Cl)cc2)nc1-c1ccc(O)cc1
inactive: NCI-H23 lung 96.7% | NCI-H226 lung 96.9% | NCI-H322M lung 85.8% | HOP-62 NSCLC 81.9% | NCI-H460 lung 106% | HOP-92 NSCLC 136% | NCI-H522 lung 71.2% | A549/ATCC NSCLC 90.1% | 786-0 renal 93.4% | COLO 205 colon 115% | DU-145 prostate 97% | K-562 leukemia 88% | MALME-3M melanoma 100% | MDA-MB-231 breast 97.9% | RXF 393 renal 107% | SF-268 CNS 78.6% | SF-295 CNS 100% | SF-539 CNS 93.2% | UACC-257 melanoma 108% | M14 melanoma 95%

CCC1(C(N)=O)CC2C=CC1CC2 (stereo not given)
inactive: NCI-H23 lung 249% | NCI-H226 lung 109% | NCI-H322M lung 114% | HOP-62 NSCLC 136% | NCI-H460 lung 113% | HOP-92 NSCLC 94.1% | NCI-H522 lung 99.1% | A549/ATCC NSCLC 102% | 786-0 renal 171% | COLO 205 colon 94.8% | DU-145 prostate 116% | K-562 leukemia 113% | MALME-3M melanoma 113% | MDA-MB-231 breast 97.8% | RXF 393 renal 108% | SF-268 CNS 110% | SF-295 CNS 102% | SF-539 CNS 102% | UACC-257 melanoma 77.1% | M14 melanoma 91.4%

C#CC(=O)/C=C/CCCCCCC#CC(=O)CCC(=O)C#CCCCCCC/C=C/C(=O)C#C
active: HOP-92 NSCLC -42.3% | NCI-H522 lung -78.6% | 786-0 renal -46.9% | COLO 205 colon -0.795% | K-562 leukemia 0.258% | MALME-3M melanoma -68.3% | MDA-MB-231 breast -6.98% | RXF 393 renal -36.7% | SF-539 CNS -34.5% | M14 melanoma -19.2%
inactive: NCI-H23 lung 15% | NCI-H226 lung 122% | NCI-H322M lung 93.5% | HOP-62 NSCLC 61.2% | NCI-H460 lung 80% | A549/ATCC NSCLC 87.8% | DU-145 prostate 35.3% | SF-268 CNS 22.5% | SF-295 CNS 71.7% | UACC-257 melanoma 62.9%

COC(=O)c1oc2c(C(C)=O)c(OCCN3CCCCC3)ccc2c1C
inactive: NCI-H23 lung 97.9% | NCI-H226 lung 118% | NCI-H322M lung 84.9% | HOP-62 NSCLC 125% | NCI-H460 lung 131% | HOP-92 NSCLC 60.4% | NCI-H522 lung 79.6% | A549/ATCC NSCLC 123% | 786-0 renal 52.9% | COLO 205 colon 130% | DU-145 prostate 117% | K-562 leukemia 89.4% | MALME-3M melanoma 40.9% | MDA-MB-231 breast 87.2% | RXF 393 renal 124% | SF-268 CNS 95.4% | SF-295 CNS 99.4% | SF-539 CNS 116% | UACC-257 melanoma 112% | M14 melanoma 111%

CCOC(=O)c1noc2c1CCc1c-2cn(Cc2ccc(OC)cc2)c1-c1cc(OC)c(OC)c(OC)c1
active: NCI-H460 lung 8.9% | NCI-H522 lung 3.83% | COLO 205 colon 1.98% | K-562 leukemia 7.62% | MDA-MB-231 breast -1.46% | SF-539 CNS -10.4% | M14 melanoma 3.01%
inactive: NCI-H23 lung 42.9% | NCI-H226 lung 40.8% | NCI-H322M lung 52.2% | HOP-62 NSCLC 22.8% | HOP-92 NSCLC 63.4% | A549/ATCC NSCLC 43.5% | 786-0 renal 34.7% | DU-145 prostate 24.5% | MALME-3M melanoma 76.9% | RXF 393 renal 11.7% | SF-268 CNS 41.5% | SF-295 CNS 21.2% | UACC-257 melanoma 54.3%

O=C1CCC(c2c(O)cc(O)c3c(=O)c(O)c(-c4ccc(O)c(O)c4)oc23)N1 (stereo not given)
inactive: NCI-H23 lung 94.7% | NCI-H226 lung 104% | NCI-H322M lung 92.8% | HOP-62 NSCLC 84.3% | NCI-H460 lung 105% | HOP-92 NSCLC 91.9% | NCI-H522 lung 70.9% | A549/ATCC NSCLC 81.1% | 786-0 renal 99.6% | COLO 205 colon 112% | DU-145 prostate 105% | K-562 leukemia 96.1% | MALME-3M melanoma 89.6% | MDA-MB-231 breast 118% | RXF 393 renal 99.8% | SF-268 CNS 96.4% | SF-295 CNS 101% | SF-539 CNS 103% | UACC-257 melanoma 86.1% | M14 melanoma 101%

CCCCCCCCN(CCCCCCCC)CC(O)c1cc(-c2ccccc2)nc2ccc(OC)cc12 (stereo not given)
inactive: NCI-H23 lung 67.1% | NCI-H226 lung 88.1% | NCI-H322M lung 106% | HOP-62 NSCLC 95.4% | NCI-H460 lung 98.9% | HOP-92 NSCLC 70.1% | NCI-H522 lung 77.5% | A549/ATCC NSCLC 78.6% | 786-0 renal 82.6% | COLO 205 colon 85.7% | DU-145 prostate 82.6% | K-562 leukemia 52.2% | MALME-3M melanoma 91.3% | MDA-MB-231 breast 63.7% | RXF 393 renal 90.2% | SF-268 CNS 38.3% | SF-295 CNS 93.8% | UACC-257 melanoma 83.2% | M14 melanoma 24.7%
active: SF-539 CNS 0.739%

[2H]c1nc(Nc2ncc(F)c(-c3cc(F)c4nc(C)n(C(C)C)c4c3)n2)c([2H])c([2H])c1CN1CCN(CC)CC1
inactive: NCI-H23 lung 48.7% | NCI-H226 lung 41.5% | NCI-H322M lung 41.1% | HOP-62 NSCLC 51.2% | NCI-H460 lung 43.9% | HOP-92 NSCLC 59.1% | NCI-H522 lung 66.1% | A549/ATCC NSCLC 36.2% | 786-0 renal 52.8% | COLO 205 colon 15.6% | DU-145 prostate 59% | MALME-3M melanoma 85.9% | MDA-MB-231 breast 55.5% | SF-268 CNS 54% | SF-295 CNS 59.2% | SF-539 CNS 67.2% | UACC-257 melanoma 72.3% | M14 melanoma 46.3%
active: K-562 leukemia -15.9% | RXF 393 renal -8%

CN1C(=O)C2(NN=C(c3cccc4ccccc34)S2)c2ccccc21 (stereo not given)
active: HOP-92 NSCLC -1.68% | A549/ATCC NSCLC 9.72%
inactive: NCI-H23 lung 50.4% | NCI-H226 lung 46.1% | NCI-H322M lung 44.4% | HOP-62 NSCLC 13.9% | NCI-H460 lung 14.6% | NCI-H522 lung 41.1% | 786-0 renal 33.5% | COLO 205 colon 23.5% | DU-145 prostate 50.3% | K-562 leukemia 11.8% | MALME-3M melanoma 63.5% | MDA-MB-231 breast 46% | RXF 393 renal 79% | SF-268 CNS 37.6% | SF-295 CNS 29.7% | SF-539 CNS 49.1% | UACC-257 melanoma 50.6% | M14 melanoma 17.3%
